Data from PubChem BioAssay (EPA / NIEHS).
Active and inactive are the calls of the source. How the source made its calls: active means hit-call score of the fitted dose curve at least 0.9, where 1 is the maximum; inactive means score below 0.9.

Experiments:
Conditions in all cases: mRNA level, 48 h; actives raise or lower the signal
[1] = read-out: Insulin Like Growth Factor 1 (IGF1), IGF1 (gene 3479); assay: LTEA_HepaRG_IGF1: Life Technologies and Expression Analysis (LTEA) Assay for Insulin Like Growth Factor 1 (IGF1) using HepaRG (AID 2283506)
In short: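 Endpoint: IGF1 mRNA change by qRT-PCR, housekeeping-normalized, fitted bidirectionally relative to 0.5% DMSO vehicle. Human HepaRG cells were treated 48 h in serum-free induction medium, eight half-log concentrations topping at 100 uM.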

[2] = read-out: Intercellular Adhesion Molecule 1 (ICAM1), ICAM1 (gene 3383); assay: LTEA_HepaRG_ICAM1: Life Technologies and Expression Analysis (LTEA) Assay for Intercellular Adhesion Molecule 1 (ICAM1) using HepaRG (AID 2283507)
In short: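 Differentiated human HepaRG cells in serum-free induction medium exposed 48 h in duplicate to 8 half-log concentrations (top 100 uM, 0.5% DMSO). ICAM1 mRNA quantified by TaqMan qRT-PCR, normalized to ACTB, GAPDH and POLR2A; bidirectional fitting versus DMSO.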

[3] = read-out: Insulin-like growth factor-binding protein 1 (IGFBP1), IGFBP1 (gene 3484); assay: LTEA_HepaRG_IGFBP1: Life Technologies and Expression Analysis (LTEA) Assay for Insulin-like growth factor-binding protein 1 (IGFBP1) using HepaRG (AID 2283508)
In short: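 HepaRG cells, plated 48 h then switched to serum-free induction medium, exposed in duplicate for 48 h to 8-point half-log series from 100 uM in 0.5% DMSO. mRNA measured by qRT-PCR, normalized to ACTB/GAPDH/POLR2A; bidirectional fit versus DMSO.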

[4] = read-out: Interleukin 6 Receptor (IL6R), IL6R (gene 3570); assay: LTEA_HepaRG_IL6R: Life Technologies and Expression Analysis (LTEA) Assay for Interleukin 6 Receptor (IL6R) using HepaRG (AID 2283510)
In short: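 In this HepaRG screen, test chemicals act on cells for 48 h at up to 100 uM (eight half-log points, duplicate wells). IL6R expression is quantified by qRT-PCR after normalization to ACTB, GAPDH and POLR2A, with DMSO as baseline.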

[5] = read-out: Potassium channel subfamily K member 1 (KCNK1), KCNK1 (gene 3775); assay: LTEA_HepaRG_KCNK1: Life Technologies and Expression Analysis (LTEA) Assay for Potassium channel subfamily K member 1 (KCNK1) using HepaRG (AID 2283511)
In short: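 KCNK1 transcript measured by TaqMan qRT-PCR against three housekeeping genes, after HepaRG cells were treated 48 h with eight half-log concentrations (top 100 uM, 0.5% DMSO). Curves fitted bidirectionally relative to vehicle.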

[6] = read-out: Lipase C (LIPC), LIPC (gene 3990); assay: LTEA_HepaRG_LIPC: Life Technologies and Expression Analysis (LTEA) Assay for Lipase C (LIPC) using HepaRG (AID 2283514)
In short: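 LIPC expression was quantified by qRT-PCR against three housekeeping genes (ACTB, GAPDH, POLR2A). Differentiated human HepaRG cells received eight half-log doses (top 100 uM, 0.5% DMSO) in duplicate for 48 h; fitting bidirectional relative to DMSO.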

[7] = read-out: Lipoprotein lipase (LPL), LPL (gene 4023); assay: LTEA_HepaRG_LPL: Life Technologies and Expression Analysis (LTEA) Assay for Lipoprotein lipase (LPL) using HepaRG (AID 2283515)
In short: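 LPL transcript levels quantified by TaqMan qRT-PCR against three housekeeping genes after 48 h chemical treatment of HepaRG cells. Eight-point half-log series from 100 uM in 0.5% DMSO, tested in duplicate; bidirectional fitting versus vehicle.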

[8] = read-out: MicroRNA 122 (MIR122), gene 406906; assay: LTEA_HepaRG_MIR122: Life Technologies and Expression Analysis (LTEA) Assay for MicroRNA 122 (MIR122) using HepaRG (AID 2283516); further: the transcript read is the microRNA miR-122
In short: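 Changes in transcript abundance, up or down relative to 0.5% DMSO vehicle, were scored after 48 h chemical treatment of HepaRG cells (maximum 100 uM). Quantification used TaqMan qRT-PCR normalized to housekeeping genes.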

[9] = read-out: matrix metalloproteinase-10 (MMP10), MMP10 (gene 4319); assay: LTEA_HepaRG_MMP10: Life Technologies and Expression Analysis (LTEA) Assay for matrix metalloproteinase-10 (MMP10) using HepaRG (AID 2283517)
In short: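 Expression measured by TaqMan qRT-PCR with ACTB/GAPDH/POLR2A normalisation after 48 h chemical exposure of HepaRG cells. Eight half-log concentrations, top 100 uM, 0.5% DMSO vehicle, duplicates; gain or loss fitted against vehicle.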

MYC, MYC (gene 4609) = assay: LTEA_HepaRG_MYC: Life Technologies and Expression Analysis (LTEA) Assay for MYC using HepaRG (AID 2283518)
In short: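 Differentiated HepaRG cells exposed 48 h in serum-free induction medium to 8 concentrations (top 100 uM, half-log steps; 0.5% DMSO), duplicate. MYC mRNA measured by Fluidigm qRT-PCR, normalized to ACTB, GAPDH, POLR2A; bidirectional fit versus DMSO.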

[10] = read-out: Paternally Expressed 10 (PEG10), PEG10 (gene 23089); assay: LTEA_HepaRG_PEG10: Life Technologies and Expression Analysis (LTEA) Assay for Paternally Expressed 10 (PEG10) using HepaRG (AID 2283520)
In short: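 After 48 h exposure of differentiated HepaRG cells (0.5% DMSO vehicle, eight concentrations up to 100 uM, duplicates), PEG10 mRNA was measured by TaqMan qRT-PCR. Values were normalised to endogenous control genes and analysed bidirectionally against vehicle.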

[11] = read-out: Nuclear factor NF-kappa-B p105 subunit (Homo sapiens) (UniProt P19838); assay: LTEA_HepaRG_NFKB1: Life Technologies and Expression Analysis (LTEA) Assay for Nuclear Factor Kappa B Subunit 1 (NFKB1) using HepaRG (AID 2283521);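 further: TaqMan qRT-PCR transcript normalised to ACTB GAPDH and POLR2A housekeeping genes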
In short: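 Differentiated human HepaRG cells in serum-free induction medium with 0.5% DMSO were exposed for 48 h to eight half-log concentrations, top 100 uM, in duplicate. NFKB1 mRNA measured by Fluidigm TaqMan qRT-PCR, normalised to ACTB, GAPDH and POLR2A; bidirectional fit versus DMSO.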

[12] = read-out: Protein phosphatase 2A (PPP2R4), PTPA (gene 5524); assay: LTEA_HepaRG_PPP2R4: Life Technologies and Expression Analysis (LTEA) Assay for Protein phosphatase 2A (PPP2R4) using HepaRG (AID 2283522)
In short: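 Using HepaRG cultures maintained in 0.5% DMSO, chemicals are tested 48 h at up to 100 uM in duplicate. Induction or suppression of PPP2R4 mRNA, measured by qRT-PCR, is fitted bidirectionally against the vehicle baseline.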

[13] = read-out: Phosphatase and tensin (PTEN), PTEN (gene 5728); assay: LTEA_HepaRG_PTEN: Life Technologies and Expression Analysis (LTEA) Assay for Phosphatase and tensin (PTEN) using HepaRG (AID 2283523)
In short: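 Read-out: TaqMan qRT-PCR of PTEN transcript, normalized to three housekeeping genes, fitted in both directions against 0.5% DMSO. Differentiated human HepaRG cultures received chemicals for 48 h, eight-point half-log series topping at 100 uM.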

[14] = read-out: solute carrier (SLC22A1), SLC22A1 (gene 6580); assay: LTEA_HepaRG_SLC22A1: Life Technologies and Expression Analysis (LTEA) Assay for solute carrier (SLC22A1) using HepaRG (AID 2283524)
In short: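 Transcript level of SLC22A1 quantified by qRT-PCR (normalized to three housekeeping genes) after 48 h chemical exposure of HepaRG cells, eight concentrations up to 100 µM, half-log steps, 0.5% DMSO vehicle. Gain or loss relative to DMSO fitted bidirectionally.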

[15] = read-out: Pyruvate Dehydrogenase Kinase 4 (PDK4), PDK4 (gene 5166); assay: LTEA_HepaRG_PDK4: Life Technologies and Expression Analysis (LTEA) Assay for Pyruvate Dehydrogenase Kinase 4 (PDK4) using HepaRG (AID 2283525)
In short: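 Readout is qRT-PCR of PDK4 transcript, normalized to three housekeeping genes, with bidirectional fitting against 0.5% DMSO vehicle. Differentiated HepaRG cells were treated 48 h in serum-free induction medium, duplicate wells, eight-point half-log series topping at 100 uM.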

[16] = read-out: matrix metalloproteinase-3 (MMP3), MMP3 (gene 4314); assay: LTEA_HepaRG_MMP3: Life Technologies and Expression Analysis (LTEA) Assay for matrix metalloproteinase-3 (MMP3) using HepaRG (AID 2283519)
In short: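 Fluidigm-based TaqMan qRT-PCR, normalized to ACTB, GAPDH and POLR2A and fitted bidirectionally versus 0.5% DMSO, measured transcript levels. Treatment: duplicate 48 h exposures of HepaRG cells, ~100,000/well, to eight half-log concentrations topping at 100 uM.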

[17] = read-out: Keratin 19 (KRT19), KRT19 (gene 3880); assay: LTEA_HepaRG_KRT19: Life Technologies and Expression Analysis (LTEA) Assay for Keratin 19 (KRT19) using HepaRG (AID 2283512)
In short: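 Differentiated HepaRG cells in serum-free induction medium, exposed 48 h in duplicate to 8 half-log concentrations up to 100 uM in 0.5% DMSO. KRT19 mRNA by qRT-PCR, normalized to ACTB, GAPDH, POLR2A; bidirectional fit vs DMSO.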

Measured: outcome

Nuclear factor NF-kappa-B p105 subunit (Homo sapiens), sequence (P19838 whole entry, looked up): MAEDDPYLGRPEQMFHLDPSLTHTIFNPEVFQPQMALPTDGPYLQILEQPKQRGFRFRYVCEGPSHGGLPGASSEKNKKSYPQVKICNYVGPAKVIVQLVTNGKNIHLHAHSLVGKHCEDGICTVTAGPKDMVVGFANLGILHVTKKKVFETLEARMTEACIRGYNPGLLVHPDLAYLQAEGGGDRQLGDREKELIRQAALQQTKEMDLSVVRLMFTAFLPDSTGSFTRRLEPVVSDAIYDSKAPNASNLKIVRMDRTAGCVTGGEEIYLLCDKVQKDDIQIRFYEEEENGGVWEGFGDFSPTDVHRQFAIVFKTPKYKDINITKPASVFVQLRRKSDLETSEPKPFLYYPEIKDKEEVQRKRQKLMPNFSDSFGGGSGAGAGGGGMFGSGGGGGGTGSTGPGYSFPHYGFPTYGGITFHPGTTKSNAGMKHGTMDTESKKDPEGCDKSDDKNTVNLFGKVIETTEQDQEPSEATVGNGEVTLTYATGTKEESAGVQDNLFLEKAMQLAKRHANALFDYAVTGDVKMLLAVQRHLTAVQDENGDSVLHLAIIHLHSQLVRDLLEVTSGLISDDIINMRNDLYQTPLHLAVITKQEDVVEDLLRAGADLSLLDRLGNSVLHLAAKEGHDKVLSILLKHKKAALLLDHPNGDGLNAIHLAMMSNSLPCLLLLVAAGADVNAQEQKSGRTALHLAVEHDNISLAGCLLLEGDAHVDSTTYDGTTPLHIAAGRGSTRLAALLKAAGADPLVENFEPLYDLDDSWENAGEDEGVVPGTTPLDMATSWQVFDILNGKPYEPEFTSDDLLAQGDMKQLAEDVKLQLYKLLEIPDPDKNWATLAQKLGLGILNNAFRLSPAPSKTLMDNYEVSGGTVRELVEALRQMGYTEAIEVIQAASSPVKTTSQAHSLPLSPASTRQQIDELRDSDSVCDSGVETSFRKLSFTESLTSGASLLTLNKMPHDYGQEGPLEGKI

Clc1nc(Cl)c(Cl)c(Cl)c1Cl
not listed: [16] | [17]
inactive: all other assays above

CC(C)=CCCC(C)CCO (centres undefined)
not listed: [15] | [17]
inactive: all other assays above

CC(C)=CCC/C(C)=C/CO
not listed: [15] | [16]
inactive: all other assays above

O=C1OC(=O)C2C3C=CC(C3)C12 (centres undefined)
not listed: [11] | [15] | [16]
inactive: all other assays above

O=C(O)CCN(C1(C(=O)NO)CCCC1)S(=O)(=O)c1ccc(Oc2ccc(F)cc2)cc1
not listed: [15] | [17]
inactive: all other assays above
